# Key:
# Assay in all cases: PBM binding z-score (relative to random genomic background probes); higher = stronger binding; sequences stand for … in GC…GCGATTGACAGCGTAGAATGAAGG
# [1] = tested on: FXR:RXRa (NR concentration 270 nM, RXRa partner concentration 90 nM)
# In short: (§1)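 The probes on custom Agilent 4×180K protein-binding microarrays were double-stranded, with 34-nt variable regions bearing direct-repeat seeds, single-nucleotide variants, half-site ablations and random human genomic background sequences. Incubation lasted 1 h with ligand-free nuclear receptor dimers in PBS pH 7.4, 2% milk, 0.02% Triton X-100, 1 mM DTT, 0.2 mg/mL BSA and 0.4 mg/ml salmon testes DNA. Antibodies against each partner (one per run) detected bound dimers, and fluorescence scans were regression-normalized. Binding z-scores take the random background probes as reference.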
# [2] = tested on: LXRa:RXRa (NR concentration 270 nM, RXRa partner concentration 90 nM)
# In short: as §1
# [3] = tested on: LXRa homodimer (NR concentration 270 nM)
# In short: as §1
# [4] = tested on: LXRb:RXRa (NR concentration 270 nM, RXRa partner concentration 90 nM)
# In short: as §1
# [5] = tested on: LXRb homodimer (NR concentration 270 nM)
# In short: as §1
# [6] = tested on: PPARa:RXRa (NR concentration 270 nM, RXRa partner concentration 90 nM)
# In short: as §1
# [7] = tested on: PPARg:RXRa (NR concentration 180 nM, RXRa partner concentration 90 nM)
# In short: as §1
# [8] = tested on: PPARg:RXRa 270nM:90nM, anti-RXR (NR concentration 270 nM, RXRa partner concentration 90 nM)
# In short: as §1
# [9] = tested on: PPARg:RXRa 30nM:10nM, anti-RXR (NR concentration 30 nM, RXRa partner concentration 10 nM)
# In short: as §1
# [10] = tested on: PPARg:RXRa 90nM:30nM, anti-RXR (NR concentration 90 nM, RXRa partner concentration 30 nM)
# In short: as §1
# [11] = tested on: PPARg:RXRa DBDmut IVT, anti-RXR (DBD mutation: RXRa K156A/R161A, NR concentration 270 nM, RXRa partner concentration 90 nM)
# In short: as §1
# [12] = tested on: PPARg:RXRa IVT, anti-PPARg (NR concentration 270 nM, RXRa partner concentration 90 nM)
# In short: as §1
# [13] = tested on: PPARg DBDmut:RXRa IVT, anti-PPARg (DBD mutation: PPARg1 K132A/R137A, NR concentration 270 nM, RXRa partner concentration 90 nM)
# In short: as §1
# [14] = tested on: PPARg DBDmut IVT, anti-PPARg (DBD mutation: PPARg1 K132A/R137A, NR concentration 270 nM)
# In short: as §1
# [15] = tested on: PPARg homodimer (NR concentration 180 nM)
# In short: as §1
# [16] = tested on: PXR:RXRa (NR concentration 270 nM, RXRa partner concentration 90 nM)
# In short: as §1
# [17] = tested on: PXR homodimer (NR concentration 270 nM)
# In short: as §1
# [18] = tested on: RARa:RXR (NR concentration 270 nM, RXRa partner concentration 90 nM)
# In short: as §1
# [19] = tested on: RARa homodimer (NR concentration 270 nM)
# In short: as §1
# [20] = tested on: RARb:RXRa (NR concentration 270 nM, RXRa partner concentration 90 nM)
# In short: as §1
Sequence,PBM binding z-score [1],PBM binding z-score [2],PBM binding z-score [3],PBM binding z-score [4],PBM binding z-score [5],PBM binding z-score [6],PBM binding z-score [7],PBM binding z-score [8],PBM binding z-score [9],PBM binding z-score [10],PBM binding z-score [11],PBM binding z-score [12],PBM binding z-score [13],PBM binding z-score [14],PBM binding z-score [15],PBM binding z-score [16],PBM binding z-score [17],PBM binding z-score [18],PBM binding z-score [19],PBM binding z-score [20]
GCAGACAGGTGAAACGCAGGTCACTCAGGGTGGC,1.55,2.05,0.579,1.27,-0.88,2.57,0.931,1.01,-0.357,0.0435,0.839,1.6,-0.584,-0.0986,1.32,2.65,-0.357,3.45,-0.516,2.44
AATACAGGGTCACTAGGCCAGCGTAGGTACGAAT,6.02,4.76,0.904,3.93,0.853,5.62,7.64,6.28,3.54,5.52,4.14,5.63,1.74,1,1.64,3.02,0.293,3.54,0.674,4.17
TCTAGTTGGTCAAAGGTCACATACTCGAAATGCG,5.54,5.66,3.58,5.2,2.28,6.24,10.8,9.78,9.93,11.1,3.45,6.25,1.46,1.64,5.02,5.59,1.83,7.12,3.51,4.83
TCTGGCAGGCCAGAGGGTCACTCAAGAGGTACGG,1.24,1.09,-0.32,1.08,-0.89,2.4,0.868,1.48,0.732,1.23,0.0912,0.182,-0.722,-0.915,0.353,1.59,-0.371,2,-0.717,2.31
GGTATTAGTTGAAAGGGCAACCGAATGATTCTCG,1.14,1.49,1.06,1.41,0.907,2.66,3.26,5.07,3.13,4.79,0.803,1.67,1.15,0.67,2.69,1.23,1.44,1.88,2.51,2.42
CCTAGCAGGCCGGGGTCACTCAAGCATTTCGCTT,4.66,3.63,-0.0184,3.88,-0.234,4.93,2.5,3.86,0.906,2.54,0.19,1.7,-1.3,-0.709,1.87,5.35,0.474,5.98,0.348,3.53
GCTAGTTGGTCAGTAAAAGTTCACACACCGGTCG,0.899,2.22,4.58,1.73,0.297,1.95,0.79,1.98,0.387,1.5,0.674,0.916,-0.358,0.138,2.26,3.43,3.27,2.53,1.14,2.73
CCTATTGGGCCACGAAAGGTCATTGATTCAGTGA,3.94,5.43,5.04,4.14,0.248,4.6,2.92,4.31,1.71,3.67,4.26,4.09,0.172,-0.271,5.52,5.82,1.47,5.93,2.11,4.13
CCAGACAGGTGAAAGCTAACTCAGTCTGGTACGC,-0.364,-0.206,-0.559,-0.0941,-0.593,0.302,0.368,-0.0659,-0.35,-0.285,1.15,0.32,-0.519,-0.546,-0.106,-0.352,-0.314,-0.197,-0.137,0.542
CCTAGTTGGTCAAGGACACACACGCTATAGGTAC,0.477,0.154,0.309,0.44,0.532,0.0552,1.12,0.49,0.287,0.489,1.07,1.39,0.248,-0.0353,0.735,0.0768,0.977,1.06,1.89,1.51
CCTCGGAGGACAGAAAGTCAGAGCTGTCCGCTTT,-0.421,-0.464,-0.45,-1.05,-0.903,-0.745,-0.796,-0.982,-1.28,-1.14,-0.616,-1.05,-1.75,-1.4,-0.952,-0.859,-0.619,-0.54,-0.769,0.221
TTACCAAGGTGAGCTGATGTCGTTGATCCAACTC,0.178,-0.111,-0.671,-0.252,-0.971,0.344,0.146,0.25,0.147,0.11,1.17,1.55,-0.517,0.259,-0.264,0.24,-0.552,0.2,-0.759,0.933
CCTACTGGGCCAAAGGTCAATGATTCCAATGCTC,4.07,4.39,2.6,4.52,0.165,6.29,12.1,10.4,10,12.8,5.3,6.73,1.6,1.78,4.39,4.46,0.657,5.75,1.53,4.5
TCATATAGGTAAATGCTAGATGAAAGTCCGATCT,0.267,0.34,-0.249,0.68,-0.163,1.06,1.06,1.99,3.6,2.79,3.61,1.84,0.931,1.42,-0.0567,0.422,0.0659,0.328,0.951,0.201
AGTCAGAGTTCACTAGGTAACGTAAGATTCAGCT,4.41,4.52,2.25,2.64,0.624,4.54,5.57,5.35,2.12,4.4,2.59,4.05,1.02,0.611,2.37,4.41,3.8,2.72,0.385,3.97
CATACAGGGTCAGCTAGGCCAGGGTAGGGACGGC,4.52,2.89,-0.0552,1.98,0.437,4.12,3.01,2.84,0.569,1.95,0.462,2.48,0.368,0.335,1.37,2.18,-0.00796,3.16,0.91,4.02
ACTAGCAGGCCAAGTTAGGGTCACTCAAACAAAG,1.87,1.73,-0.142,2.55,-0.86,3.36,0.753,1.38,-0.00931,1.07,0.489,1.32,0.153,-0.603,1.07,3,0.292,3.73,-0.482,2.86
CCTCGGAGGACAACAGGAGGTCTGAGCTGCCAGA,-0.506,-0.574,-0.845,-1.09,-1,-0.764,-0.138,-0.868,-1.36,-1.17,-0.107,-0.71,-1.05,-1.49,-0.258,-0.738,-0.871,-0.635,-0.516,0.983
GCATATAGGTAATACGAGGTGAAAGTCCGATTGT,2.16,2.66,0.407,0.883,-0.463,1.76,1.44,1.38,0.459,0.853,4.42,3.44,0.607,1.33,0.669,0.96,0.299,1.27,0.304,0.336
TCTGCTCGGTCAGTTGGTCAGCTAACGAGCTGCC,-0.211,-0.247,-0.549,-0.506,0.134,-0.00259,-1.22,0.38,0.881,0.52,0.685,0.74,-0.215,0.0745,-0.826,-0.447,-1.11,-0.352,-1.55,1.73
ACTAGCAGGCCAAGGGTCACTCAAGATTAGTCCG,2.48,2.76,0.0687,2.81,-0.402,4.43,7.75,7.53,7.41,8.63,0.983,4.06,-0.0619,-0.0525,2.65,3.21,-0.112,3.84,0.215,3.41
GGAACGAGCGCAAGTTGATAGCAGAGTTTGATGG,-0.654,-0.851,-0.781,-1.08,-1.48,-0.641,0.166,-0.948,-0.778,-0.888,-0.621,-0.838,-2.04,-1.98,-1.77,-0.63,-0.349,-1.15,-1.13,-0.612
CAAACTTGGTCAAGAGGTCAAAGTCCGCTTCCCG,5.72,5.27,5.52,5.04,1.18,5.37,4.2,5.18,2.94,4.56,2.35,3.8,0.805,0.619,2.46,5.73,1.66,6.15,1.11,4.47
CGTCCAAGGTCAAGTTCAGTGAAAGAGACTCGAA,8.18,5.89,2.13,4.76,2.42,5.94,5.62,5.92,2.3,4.88,2.98,3.88,1.06,-0.344,3.64,5.19,3.9,5.39,2.56,5.66
TTACCAACGTGAAGGTCGTTGATCCCTCTGTAGA,1.87,1.9,0.292,1.88,-0.33,1.35,0.00743,0.541,0.511,0.656,0.422,-0.0578,-0.0855,-0.0405,0.497,1.42,0.561,1.13,-0.198,0.811
AGTCAAAGATCACTAGGTAACGTAAGATTCAGCT,-0.239,0.0788,-0.206,0.152,-0.329,1.52,2.34,2.95,0.876,2.3,1.14,2.97,0.137,0.156,0.697,-0.103,0.0772,0.125,0.459,0.233
GCGACTGGGGCATCAGCAGGTTATCATAACTTAA,-0.342,-0.258,-0.199,0.87,-0.615,1.38,0.968,0.916,-0.378,0.369,3.69,3.13,-0.424,-0.757,0.000895,0.377,-0.554,0.458,-0.474,0.845
ATACCAAGGTGATCGTGAGGTCGTTGGTACTAAC,1.53,1.48,0.698,0.769,0.221,1.51,0.281,0.597,-0.201,0.338,0.259,1.28,-0.235,-0.0791,0.658,2.89,0.856,2.43,-0.116,1.43

# From the supplement of paper PMC6555819
